According to PubChem BioAssay AID504727 (Broad Institute, 2011):
Where “and” joins values, the source holds several entries; their conditions need not be identical. Equal values may be shown once. Calls of active or inactive are those of the source.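 How the source made its calls: active means fitted half-maximal concentration AC50 at or below ten times the highest valid tested dose, with signal falling as DNA is displaced (actives reach about 34 µM in these data); inconclusive means flat fit at moderate signal loss, or poor fit quality; inactive means the rest, including signal rising instead of falling.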

Assay: acridine orange-DNA binding displacement – biochemical, fluorescence polarization, cherry-picked samples, set 2, artefact control for KSHV LANA DNA-binding inhibitor project, dose response (AID 504727);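 on activity change, negative = DNA displacement: 0% = median of neutral control wells and -100% = mitoxantrone positive control wells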
Settings: series mostly up to 35 µM; activity change, negative = DNA displacement: at the top concentration

| Compound | AC50 | activity change, negative = DNA displacement |
| --- | --- | --- |
| CC(C)(C)n1nnnc1C(c1cccnc1)N(Cc1ccccc1)Cc1ccco1 (stereo unspecified) | 202 nM (active) |  |
| Cc1ccc(N=Nc2c(O)[nH]c3ccc(F)cc23)cc1 |  | 64.6% (inactive) |
| Cc1ccc(NS(=O)(=O)c2ccc(C(=O)NCCCN3CCCC3=O)cc2)cc1 |  | 2.52% (inactive) |
| CN(c1ccc(OCC(=O)OCC(=O)c2c(N)n(C)c(=O)n(C)c2=O)cc1)S(=O)(=O)c1ccc2ccccc2c1 |  | 7.45% (inactive) |
| COC(=O)c1ccccc1OCC(=O)N1CCN(c2ccc(Cl)cc2)CC1 |  | 6.05% (inactive) |
| Cc1cc(C)n(CCC(=O)N/N=C/c2ccc(O)cc2O)n1 |  | 4.84% (inactive) |
| O=C1c2c(O)ccc(O)c2C(=O)c2c(NCCNCCO)ccc(NCCNCCO)c21 | 1.34 µM (active) and 2.32 µM (active) |  |
| O=S(=O)(O)c1cc(O)c(N=Nc2ccc(O)cc2O)c2ccccc12 |  | 4.5% (inactive) |
| Cc1ccc(OCC(=O)O/N=C(\N)Cc2ccc([N+](=O)[O-])cc2)cc1C |  | 4.56% (inactive) |
| COc1cccc(C2CC(=O)Nc3cc4c(cc32)CCC4)c1 (stereo unspecified) |  | -1.39% (inactive) |
| Cc1ccc(C(=O)CCC(=O)Nc2ncccc2C)cc1 |  | 10.4% (inactive) |
| O=C(O)c1ccc(NS(=O)(=O)c2ccc3c(c2)C2C=CCC2C(c2ccccc2F)N3)cc1 (stereo unspecified) |  | 3.93% (inactive) |
| Cc1ccc(C(CC(=O)N2CCCCC2)c2ccccc2)c(O)c1C (stereo unspecified) |  | 2.77% (inactive) |
| O=C(Nc1ccccc1F)C(=Cc1sc(N2CCOCC2)nc1-c1ccccc1)C(=O)Nc1ccccc1F | 25100 nM (active) |  |
| CC1=[N+](C)N(c2ccccc2)C(=O)C1N=C/C=C/c1ccccc1 (stereo unspecified) |  | 2.35% (inactive) |
| CC(Oc1ccccc1)c1nnc(N)s1 (stereo unspecified) | 17500 nM (active) |  |
| O=C(NCC1CCCO1)c1cccc(S(=O)(=O)N(Cc2ccccc2)c2ccccc2)c1 (stereo unspecified) |  | -1.69% (inactive) |
| C=CCNC(=S)N1CCN(S(=O)(=O)c2ccc(C)cc2)CC1 |  | 5.53% (inactive) |
| COC(=O)c1ccccc1-c1c2ccc(=N)cc-2oc2cc(N)ccc12 | 35 nM (active) |  |
| COc1ccc(-c2cc(C(F)(F)F)n3ncc(C(=O)N4CCCCC4c4cccnc4)c3n2)cc1 (stereo unspecified) |  | 5.21% (inactive) |
| COc1ccc(NC(=O)CN(C)CC(=O)Nc2ccc(N3CCOCC3)cc2)c([N+](=O)[O-])c1 |  | -1.51% (inactive) |
